# PubChem BioAssay (NCATS)
# Values joined by “and” are separate entries in the source; they are usually repeats but may differ in a detail not shown here. Equal values may be shown once. Inconclusive results are not listed. A call without a number means that no potency is given here. A number with no mark means an inactive call. Active and inactive are the calls of the source. Unless noted, the call rests on the fitted dose curve; in most records, active means well fitted curve in the direction sought with a large enough effect; inconclusive means small, poorly fitted or top-dose-only effect, or another doubt; inactive means no such curve, though single readings can be large; an effect the other way counts as inactive or inconclusive.
# How the values were obtained:
# [1] = target: Cellular tumor antigen p53 (Homo sapiens) (UniProt P04637); test: Primary qHTS for small molecule compounds that upregulate eGFP-tagged delta133p53alpha (in N-terminal) cells. (AID 2060322); details: NCI-H358 eGFP-delta133p53alpha fluorescence, 24 h; activation: hits give high values; further: nearly all actives have a fitted effect of over 75% in size; further: potency means the concentration at half of the fitted maximal effect; on activation: series mostly up to about 56 µM
# Chain of Cellular tumor antigen p53 (Homo sapiens) (P04637 whole entry, looked up): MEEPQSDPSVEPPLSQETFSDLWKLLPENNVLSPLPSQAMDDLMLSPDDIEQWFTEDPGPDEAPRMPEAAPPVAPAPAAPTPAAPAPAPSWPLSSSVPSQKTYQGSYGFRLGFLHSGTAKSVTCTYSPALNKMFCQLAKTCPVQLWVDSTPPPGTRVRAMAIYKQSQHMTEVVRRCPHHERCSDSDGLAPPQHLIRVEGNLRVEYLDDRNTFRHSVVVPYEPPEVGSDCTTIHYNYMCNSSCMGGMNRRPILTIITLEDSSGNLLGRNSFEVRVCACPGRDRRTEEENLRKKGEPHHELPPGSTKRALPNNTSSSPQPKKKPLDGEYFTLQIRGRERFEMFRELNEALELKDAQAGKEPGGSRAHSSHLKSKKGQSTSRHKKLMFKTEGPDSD
# Method in brief: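 NCI-H358 cells pre-induced 24 h with 10 ng/ml doxycycline to express N-terminal eGFP-delta133p53alpha, then dosed 24 h at 37C without doxycycline; fixed, Hoechst-stained, GFP intensity by laser scanning cytometry, normalized to DMSO (0%) and 57.5 uM 5-azacytidine (100%).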
# [2] = target: Aldehyde dehydrogenase, mitochondrial (Homo sapiens) (UniProt P05091); test: qHTS for Inhibitors of the Aldehyde Dehydrogenase Family (ALDH2) Validation screens (AID 2061302; active means well fitted inhibition curve with a large enough effect; title and protocol of this record describe different tests)
# [3] = target: Retinaldehyde dehydrogenase 3 (Homo sapiens) (UniProt P47895); test: qHTS for Inhibitors of the Aldehyde Dehydrogenase Family (ALDH1A3) Validation screen (AID 2061312); further: nearly all actives have a fitted effect of over 45% in size
SMILES,activation [1],Potency [2],Potency [3],Potency [1]
Cc1nc(N=Nc2ccc(S(=O)(=O)O)cc2S(=O)(=O)O)c(COP(=O)(O)O)c(C=O)c1O,-9.78%,inactive,inactive,–
Cc1c(O)cccc1C(=O)N[C@@H](CSc1ccccc1)[C@H](O)CN1C[C@H]2CCCC[C@H]2C[C@H]1C(=O)NC(C)(C)C,-0.838%,inactive,inactive,–
CN1CCN2c3ccccc3Cc3ccccc3C2C1 (stereo unspecified),-35.4%,inactive,inactive,–
c1ccc2c(c1)CCC[C@H]2Nc1nc2ccccc2[nH]1,27.9%,inactive,inactive,–
COc1cc2nc(N3CCN(C(=O)c4ccco4)CC3)nc(N)c2cc1OC,2.51% and 14.7% and 81.5%,inactive,inactive,–
NCCCC(=O)O,-3.84%,inactive,inactive,–
C[C@H]1CC2C3CCC4=CC(=O)C=C[C@]4(C)[C@@]3(Cl)[C@@H](O)C[C@]2(C)[C@@]1(O)C(=O)CO (stereo partly specified),-21.3%,inactive,inactive,–
C=C(C)C1CC=C(C(=O)O)CC1 (stereo unspecified),-6.28%,inactive,inactive,–
C=CCNc1ncnc2ccc(Br)cc12,-43.6%,inactive,inactive,–
CC(=O)O[C@H]1Cc2ccccc2N(C(N)=O)c2ccccc21,5.86%,inactive,inactive,–
CC1=C(/C=C/C(C)=C/C=C/C(C)=C/C(=O)Nc2ccc(O)cc2)C(C)(C)CCC1,-39.3%,inactive,inactive,–
CC12C(=O)OC(=O)C1(C)C1CCC2O1 (stereo unspecified),–,inactive,inactive,1.69 µM (active)
COc1ccccc1N1CCN(CCCNc2c(C)c(=O)n(C)c(=O)n2C)CC1,-0.789%,inactive,inactive,–
CCCCNc1ccc(C(=O)OCCN(C)C)cc1,-9.6% and 10.7%,inactive,inactive,–
Cn1c(=O)c(-c2c(Cl)cccc2Cl)cc2cnc(Nc3ccc(N4CCOCC4)cc3)nc21,-42.1%,inactive,inactive,–
CC(C)(C=O)Cc1cc(C(C)(C)C)c(O)c(C(C)(C)C)c1,-15.2%,inactive,inactive,–
C=C1C(=O)O[C@@H]2[C@H]3O[C@]3(C)CCC=C(C)CC[C@@H]12,-45%,inactive,inactive,–
CCCCCCCCCCCCCCCC(=O)OC(CC(=O)O)C[N+](C)(C)C (stereo unspecified),-11.1%,inactive,inactive,–
CCN(CC)c1ncnc2c1ncn2[C@@H]1O[C@H](COP(=O)(O)OP(=O)(O)C(Br)(Br)P(=O)(O)O)[C@@H](O)[C@H]1O,-18.4%,inactive,inactive,–
Nc1cc(Cl)c(NC2=NCCN2)c(Cl)c1,-1.06%,inactive,inactive,–
CN1CCN(c2nc3cc(C(F)(F)F)ccc3n3cccc23)CC1,-11.1%,inactive,inactive,–
COc1ccc(-c2cc(=O)c3c(O)c(OC)c(OC)cc3o2)cc1O,37.1%,inactive,inactive,–
NC[C@H]1O[C@@H](n2cnc3c(N)ncnc32)[C@H](O)[C@@H]1O,4.39%,inactive,inactive,–
CNCCC=C1c2ccccc2CCc2ccccc21,33%,inactive,inactive,–
COc1ccccc1OCCNCC(O)COc1cccc2[nH]c3ccccc3c12 (stereo unspecified),23.9% and -57.4%,inactive,inactive,–
CCCOC(=O)c1c(-c2ccccc2)nc(CC)c(C(=O)SCC)c1CCC,-30.9%,inactive,inactive,–
COC(=O)C1=C(C)NC(C)=C(C(=O)OC(C)(C)CN(C)CCC(c2ccccc2)c2ccccc2)C1c1cccc([N+](=O)[O-])c1 (stereo unspecified),17.5%,inactive,inactive,–
